Test results reported in PubChem BioAssay AID1851 (National Center for Advancing Translational Sciences (NCATS), 2009).
Where “and” joins values, the source holds several entries; their conditions need not be identical. Identical values can stand only once. Out of some 16,000 compounds screened, about 5,700 (36%) were called active. Another 24% or so got no clear call; they are omitted. Calls come from the whole dose curve; as a rule, active = well fitted curve in the direction sought with a large enough effect; inconclusive = small, poorly fitted or top-dose-only effect, or effect the other way; inactive = no such curve, though single readings can be large or run the other way. The list shows a part of the results.

molecular target: Cytochrome P450 1A2 (Homo sapiens) (UniProt P05177); experiment: Cytochrome panel assay with activity outcomes; conditions: recombinant CYP, pro-luciferin dealkylation, luminescence, p450-cyp1a2; series mostly up to 57.1 µM
% is set by controls: 0 for no effect and ±100 for the full control effect.

Chain of Cytochrome P450 1A2 (Homo sapiens) (P05177 whole entry, looked up): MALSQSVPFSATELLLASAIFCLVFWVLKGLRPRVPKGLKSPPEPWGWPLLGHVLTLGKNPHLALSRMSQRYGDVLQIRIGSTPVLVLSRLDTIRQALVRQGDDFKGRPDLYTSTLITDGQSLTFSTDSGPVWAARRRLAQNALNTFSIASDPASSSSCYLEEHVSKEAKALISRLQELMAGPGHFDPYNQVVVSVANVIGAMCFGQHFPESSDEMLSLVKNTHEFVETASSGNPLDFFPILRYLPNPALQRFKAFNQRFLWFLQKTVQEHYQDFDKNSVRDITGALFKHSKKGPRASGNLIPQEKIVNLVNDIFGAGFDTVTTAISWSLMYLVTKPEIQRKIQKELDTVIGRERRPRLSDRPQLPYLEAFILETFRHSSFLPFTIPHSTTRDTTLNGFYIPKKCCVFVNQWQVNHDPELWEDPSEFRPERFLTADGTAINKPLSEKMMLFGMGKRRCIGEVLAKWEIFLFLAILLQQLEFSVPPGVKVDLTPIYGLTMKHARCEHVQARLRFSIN

AC50, active:
CCOC(=O)C1=C(C)N=C2c3ccccc3C(=O)C2C1c1ccc(C)cc1 (centres undefined) 3.16 µM
Cc1cnnn1-c1ccc(C(=O)CCl)cc1 2.82 µM
N#Cc1nc(COc2ccccc2Cl)oc1NCc1ccco1 14.1 µM
Cc1nn(CC(O)COc2ccc3c(c2)CCC3)c(C)c1Br (centres undefined) 12.6 µM
COc1ccc(-n2c(=O)c(-c3cccs3)nc3cnc(OC)nc32)cc1 5.01 µM
CCOc1ccc(NC(=O)CN2CCN(S(=O)(=O)c3ccc(Cl)cc3)CC2)cc1 25.1 µM
COc1ccc(-n2c(=O)c(-c3ccc(Cl)cc3)nc3cnc(N4CCOCC4)nc32)cc1 15.8 µM
O=S(=O)(NCc1cc(-c2ccccc2)no1)c1ccc(Cl)cc1 7.08 µM
COc1ccccc1-c1cc(C(F)(F)F)nc(S(=O)(=O)CCCC(=O)NC(C)C)n1 2 µM
CC1CCN(C(=O)c2ccc(COc3ccccc3Cl)o2)CC1 3.16 µM
Cc1cc(C)c(C#N)c(SCC(=O)c2ccc(Cl)cc2Cl)n1 2.24 µM
CCCN1CCC(=NNC(=O)c2ccc(Br)o2)CC1 8.91 µM
Cc1ccc2[nH]c3c(N4CCc5ccccc5C4)ncnc3c2c1 1.58 µM
CNC(=O)c1cc2c(cn1)[nH]c1ccccc12 0.0501 µM
N#Cc1cccc(-c2cc(-n3ccnc3)ncn2)c1 0.126 µM
COc1cccc(-c2ccc3ncnc(NCc4cccs4)c3c2)c1 0.501 µM
CC(Oc1ccccc1)c1ccnn1S(=O)(=O)c1ccccc1 (centres undefined) 25.1 µM
Cn1nc(-c2ccccc2)c(C(=O)Nc2ccc(Cl)cc2)c1Cl 1.26 µM
CCCCNC(=S)NNC(=O)c1csc2c1CCC(C)C2 (centres undefined) 14.1 µM
CCOC(=O)N1N=C(c2ccccc2)CC1(O)C(F)(F)F (centres undefined) 15.8 µM
O=C(NNS(=O)(=O)c1ccc(Cl)cc1)c1cnn(-c2ccccc2)c1-n1cccc1 17.8 µM
CCC(=O)N[C@@H]1CCc2cccc(OC)c2C1 12.6 µM
CCNc1ncc2ncc(=O)n(Cc3cccs3)c2n1 2 µM
CCOC(=O)C1=C(CSc2nc(-c3ccccc3)ccc2C#N)OC(N)=C(C#N)C1c1ccc(OC)cc1 (centres undefined) 2 µM
Cc1nc2ccccn2c1C(=O)CSc1ccccc1Cl 8.91 µM
COc1cccc(-c2cncnc2-n2ccnc2)c1 0.1 µM

AC50, inactive:
CCC(=O)Nc1ccc(NC(=O)CSc2nnnn2-c2cccnc2)cc1C
Cc1ccc(/S(C)=N/S(=O)(=O)c2ccc(C)cc2)cc1 (centres undefined)
CC1(C)OC(=O)NC1=O
CCCCC#Cc1nc(N)c2ncn([C@@H]3O[C@@H](C(=O)NCC)[C@H](O)[C@@H]3O)c2n1
Cc1cc(C)nc(SCc2nnc(SCC(N)=O)n2Cc2ccco2)n1
O=C(NCCCN1CCN(Cc2ccccc2)CC1)C1CCN(S(=O)(=O)N2CCCC2)CC1
COCCN1CN=C(Nc2nc3ccccc3s2)NC1
NCCS
O=c1cc(O)cc(/C=C\c2ccc(O)c(O)c2)o1
C/C(=C/C(=O)NCc1ccccc1)C(=O)O
Cc1ccnc(NS(=O)(=O)c2ccc(N)cc2)n1
C=CCn1c(SCC(=O)Nc2ncc(Cc3ccc(Br)cc3)s2)nnc1-c1ccncc1
N#CCCn1nnc2ccccc21
CC(=O)Oc1ccc(C(c2ccc(OC(C)=O)cc2)c2ccccn2)cc1
CN1c2ccccc2C(C)(C)C12C=Nc1c(cc(N3CCOCC3)c3ccccc13)O2 (centres undefined)
O=C(NCc1n[nH]c(=S)n1-c1ccccc1)c1ccc(S(=O)(=O)N2CCOCC2)cc1
Cc1nc(SC2CC(=O)N(c3ccc([N+](=O)[O-])cc3)C2=O)nc2c1CCCC2 (centres undefined)
CCCCCC(=O)Nc1cc2[nH]c(=O)cc(COC)c2cc1C
COc1ccc(CC(=O)Nc2ccc(-c3noc(-c4cccc(OC)c4)n3)cc2)cc1
CCCCOc1ccc(/C=C/C(=O)NCCc2nc3ccccc3[nH]2)cc1
CC(C)[C@H](CO)Nc1nc(Nc2ccc(C(=O)O)c(Cl)c2)c2ncn(C(C)C)c2n1
Nc1c(O)cccc1C(=O)C[C@@H](N)C(=O)O
CCOc1ccc(N(C(C)C(=O)NC(C)CC)S(C)(=O)=O)cc1 (centres undefined)
N#Cc1ccc(CN2CCCC3(CCN(C(=O)c4cccc(F)c4)CC3)C2)cc1
O=C(O)Cc1ccc2c(c1)N(S(=O)(=O)c1cccc(C(F)(F)F)c1)CC(C(=O)O)O2 (centres undefined)

activity, negative = inhibition, inactive:
OCCCSCCO -19.1% [at 2.29 µM]
COC(=O)C/C=C\[C@@H](C)[C@@H](/C=N\O[C@@H](C)c1cn([C@H](CO)Cc2ccccc2)nn1)OC -11.5% [at 11.4 µM] and 12.6% [at 11.4 µM]
COc1cc2c3cc1Oc1cc(ccc1O)C[C@@H]1c4c(cc(OC)c(O)c4Oc4ccc(cc4)C[C@H]3[N+](C)(C)CC2)CC[N+]1(C)C -5.47% [at 11.4 µM]
Cc1cccc(Nc2ccncc2S(=O)(=O)NC(=O)NC(C)C)c1 -15.6% [at 25.6 µM]
COC(=O)C/C=C\[C@@H](C)[C@@H](/C=N\OC[C@@H](C)[C@H](OCc1ccccc1)C(C)C)OC -0.613% [at 11.4 µM]
Cc1cc(C)c2nc3c(c([C@H](O)[C@@H]4CCCCN4)c2c1)CC/C3=C/c1ccc(Cl)cc1 -20.6% [at 11.4 µM]
C[N+](C)(C)c1nc(N)nc2c1ncn2[C@H]1O[C@@H](CO)[C@@H](O)[C@H]1O -4.9% [at 2.29 µM]
CN(C)CCOC(=O)c1ccc(N)cc1 1.14% [at 11.4 µM]
